{"source": "the supplement of paper PMC10849652", "note": "Of roughly 7,900 targets only a part is listed; those with a hit were picked by preference. About 0.6% of all pairs of compound and target were hits."}
{"compound": "CC1=C2C(=CC=C1)N=C(N(C2=O)C3=CC=CC=C3C)CN4C=NC5=C(N=CN=C54)N", "test": "log2 fold change, soluble protein after heating vs DMSO (PISA); higher = thermal stabilisation; K562 cells, 10 uM, 30 min; active = over 0.2 and 3.5 SD of the protein, either way, in both replicates (recomputed)", "procedure,_shortened": "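Aliquots of K562 cells (2×10^6 cells/mL) treated with 10 μM compound for 30 min were heated for 3 min over 48°C-58°C. After pooling and extraction in PBS with 0.5% NP-40 at 4°C, soluble protein from a 21,000xg, 90 min spin was quantified by TMTpro 16plex LC-MS/MS with channel sums equalised. Thermal stability is expressed against control samples, from duplicates, as a log2 fold change.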"}
{"target": "DHRS3 (UniProt O75911)", "log2 fold change": "0.057 (inactive)"}
{"target": "EFCAB14 (UniProt O75071)", "sequence (O75071 whole entry, looked up)": "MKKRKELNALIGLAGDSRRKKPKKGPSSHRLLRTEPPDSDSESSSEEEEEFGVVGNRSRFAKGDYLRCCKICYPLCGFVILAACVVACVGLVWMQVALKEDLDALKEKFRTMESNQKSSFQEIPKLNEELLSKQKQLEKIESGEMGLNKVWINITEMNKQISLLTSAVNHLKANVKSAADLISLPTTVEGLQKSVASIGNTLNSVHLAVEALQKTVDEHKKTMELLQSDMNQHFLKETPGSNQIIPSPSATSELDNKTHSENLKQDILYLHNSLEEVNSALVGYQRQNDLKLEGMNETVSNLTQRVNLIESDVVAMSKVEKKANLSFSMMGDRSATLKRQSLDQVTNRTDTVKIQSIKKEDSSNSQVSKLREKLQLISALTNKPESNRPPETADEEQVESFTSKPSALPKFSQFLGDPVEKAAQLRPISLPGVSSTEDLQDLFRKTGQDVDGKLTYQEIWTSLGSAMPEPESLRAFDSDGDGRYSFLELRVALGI", "log2 fold change": "0.016 (inactive)"}
{"target": "ECH1 (UniProt Q13011)", "log2 fold change": "0.086 (inactive)"}
{"target": "DTWD2 (UniProt Q8NBA8)", "log2 fold change": "0.064 (inactive)"}
{"target": "DDX5 (UniProt P17844)", "log2 fold change": "0.067 (inactive)"}
{"target": "DTNBP1 (UniProt Q96EV8)", "log2 fold change": "0.02 (inactive)"}
{"target": "FADS1, A0A0A0MR51", "log2 fold change": "0.026 (inactive)"}
{"target": "EHD2 (UniProt Q9NZN4)", "log2 fold change": "0.022 (inactive)"}
{"target": "ERLIN2 (UniProt O94905)", "sequence (O94905 whole entry, looked up)": "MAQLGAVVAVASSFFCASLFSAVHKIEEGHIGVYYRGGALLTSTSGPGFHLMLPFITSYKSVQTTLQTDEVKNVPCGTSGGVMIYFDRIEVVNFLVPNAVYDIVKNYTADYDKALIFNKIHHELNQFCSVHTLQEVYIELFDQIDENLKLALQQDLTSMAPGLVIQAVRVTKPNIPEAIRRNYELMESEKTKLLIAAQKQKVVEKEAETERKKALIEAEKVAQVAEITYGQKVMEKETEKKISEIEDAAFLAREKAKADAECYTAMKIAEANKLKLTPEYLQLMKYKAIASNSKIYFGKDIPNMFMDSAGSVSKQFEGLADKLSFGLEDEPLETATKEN", "log2 fold change": "-0.038 (inactive)"}
{"target": "FAM83D (UniProt Q9H4H8)", "log2 fold change": "0 (inactive)"}
{"target": "DHRS1 (UniProt Q96LJ7)", "log2 fold change": "0.216 (inactive)"}
{"target": "DNAJC19 (UniProt Q96DA6)", "sequence (Q96DA6 whole entry, looked up)": "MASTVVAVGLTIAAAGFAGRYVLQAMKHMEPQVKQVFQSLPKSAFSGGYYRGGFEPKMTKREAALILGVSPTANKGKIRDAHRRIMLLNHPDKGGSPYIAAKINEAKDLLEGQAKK", "log2 fold change": "0.05 (inactive)"}
{"target": "FAM50A (UniProt Q14320)", "sequence (Q14320 whole entry, looked up)": "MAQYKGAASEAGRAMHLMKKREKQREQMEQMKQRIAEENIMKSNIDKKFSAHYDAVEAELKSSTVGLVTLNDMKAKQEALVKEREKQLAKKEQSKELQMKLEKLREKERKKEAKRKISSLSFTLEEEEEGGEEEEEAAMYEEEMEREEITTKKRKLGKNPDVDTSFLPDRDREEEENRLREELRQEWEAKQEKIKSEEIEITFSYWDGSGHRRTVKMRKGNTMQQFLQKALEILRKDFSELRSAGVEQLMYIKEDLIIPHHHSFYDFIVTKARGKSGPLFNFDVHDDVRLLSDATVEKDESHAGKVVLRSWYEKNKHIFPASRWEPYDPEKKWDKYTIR", "log2 fold change": "0.033 (inactive)"}
{"target": "CUEDC2 (UniProt Q9H467)", "log2 fold change": "0.038 (inactive)"}
{"target": "FAF2 (UniProt Q96CS3)", "sequence (Q96CS3 whole entry, looked up)": "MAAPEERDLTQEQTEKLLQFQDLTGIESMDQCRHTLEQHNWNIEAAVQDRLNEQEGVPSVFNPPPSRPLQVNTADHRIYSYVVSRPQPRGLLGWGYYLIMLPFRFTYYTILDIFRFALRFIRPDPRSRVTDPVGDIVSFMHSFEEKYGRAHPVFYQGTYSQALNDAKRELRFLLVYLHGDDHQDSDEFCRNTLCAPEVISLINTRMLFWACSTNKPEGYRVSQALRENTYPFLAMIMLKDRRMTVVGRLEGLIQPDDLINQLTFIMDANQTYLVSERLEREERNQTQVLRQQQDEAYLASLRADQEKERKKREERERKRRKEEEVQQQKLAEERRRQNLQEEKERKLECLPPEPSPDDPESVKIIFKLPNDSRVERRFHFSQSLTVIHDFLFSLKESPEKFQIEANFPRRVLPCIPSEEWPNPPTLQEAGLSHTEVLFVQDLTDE", "log2 fold change": "0.067 (inactive)"}
{"target": "F5 (UniProt P12259)", "log2 fold change": "0.003 (inactive)"}
{"target": "EIF3J (UniProt O75822)", "log2 fold change": "-0.004 (inactive)"}
{"target": "FAM3A (UniProt P98173)", "log2 fold change": "0.038 (inactive)"}
{"target": "DMXL1 (UniProt Q9Y485)", "sequence (Q9Y485 whole entry, looked up)": "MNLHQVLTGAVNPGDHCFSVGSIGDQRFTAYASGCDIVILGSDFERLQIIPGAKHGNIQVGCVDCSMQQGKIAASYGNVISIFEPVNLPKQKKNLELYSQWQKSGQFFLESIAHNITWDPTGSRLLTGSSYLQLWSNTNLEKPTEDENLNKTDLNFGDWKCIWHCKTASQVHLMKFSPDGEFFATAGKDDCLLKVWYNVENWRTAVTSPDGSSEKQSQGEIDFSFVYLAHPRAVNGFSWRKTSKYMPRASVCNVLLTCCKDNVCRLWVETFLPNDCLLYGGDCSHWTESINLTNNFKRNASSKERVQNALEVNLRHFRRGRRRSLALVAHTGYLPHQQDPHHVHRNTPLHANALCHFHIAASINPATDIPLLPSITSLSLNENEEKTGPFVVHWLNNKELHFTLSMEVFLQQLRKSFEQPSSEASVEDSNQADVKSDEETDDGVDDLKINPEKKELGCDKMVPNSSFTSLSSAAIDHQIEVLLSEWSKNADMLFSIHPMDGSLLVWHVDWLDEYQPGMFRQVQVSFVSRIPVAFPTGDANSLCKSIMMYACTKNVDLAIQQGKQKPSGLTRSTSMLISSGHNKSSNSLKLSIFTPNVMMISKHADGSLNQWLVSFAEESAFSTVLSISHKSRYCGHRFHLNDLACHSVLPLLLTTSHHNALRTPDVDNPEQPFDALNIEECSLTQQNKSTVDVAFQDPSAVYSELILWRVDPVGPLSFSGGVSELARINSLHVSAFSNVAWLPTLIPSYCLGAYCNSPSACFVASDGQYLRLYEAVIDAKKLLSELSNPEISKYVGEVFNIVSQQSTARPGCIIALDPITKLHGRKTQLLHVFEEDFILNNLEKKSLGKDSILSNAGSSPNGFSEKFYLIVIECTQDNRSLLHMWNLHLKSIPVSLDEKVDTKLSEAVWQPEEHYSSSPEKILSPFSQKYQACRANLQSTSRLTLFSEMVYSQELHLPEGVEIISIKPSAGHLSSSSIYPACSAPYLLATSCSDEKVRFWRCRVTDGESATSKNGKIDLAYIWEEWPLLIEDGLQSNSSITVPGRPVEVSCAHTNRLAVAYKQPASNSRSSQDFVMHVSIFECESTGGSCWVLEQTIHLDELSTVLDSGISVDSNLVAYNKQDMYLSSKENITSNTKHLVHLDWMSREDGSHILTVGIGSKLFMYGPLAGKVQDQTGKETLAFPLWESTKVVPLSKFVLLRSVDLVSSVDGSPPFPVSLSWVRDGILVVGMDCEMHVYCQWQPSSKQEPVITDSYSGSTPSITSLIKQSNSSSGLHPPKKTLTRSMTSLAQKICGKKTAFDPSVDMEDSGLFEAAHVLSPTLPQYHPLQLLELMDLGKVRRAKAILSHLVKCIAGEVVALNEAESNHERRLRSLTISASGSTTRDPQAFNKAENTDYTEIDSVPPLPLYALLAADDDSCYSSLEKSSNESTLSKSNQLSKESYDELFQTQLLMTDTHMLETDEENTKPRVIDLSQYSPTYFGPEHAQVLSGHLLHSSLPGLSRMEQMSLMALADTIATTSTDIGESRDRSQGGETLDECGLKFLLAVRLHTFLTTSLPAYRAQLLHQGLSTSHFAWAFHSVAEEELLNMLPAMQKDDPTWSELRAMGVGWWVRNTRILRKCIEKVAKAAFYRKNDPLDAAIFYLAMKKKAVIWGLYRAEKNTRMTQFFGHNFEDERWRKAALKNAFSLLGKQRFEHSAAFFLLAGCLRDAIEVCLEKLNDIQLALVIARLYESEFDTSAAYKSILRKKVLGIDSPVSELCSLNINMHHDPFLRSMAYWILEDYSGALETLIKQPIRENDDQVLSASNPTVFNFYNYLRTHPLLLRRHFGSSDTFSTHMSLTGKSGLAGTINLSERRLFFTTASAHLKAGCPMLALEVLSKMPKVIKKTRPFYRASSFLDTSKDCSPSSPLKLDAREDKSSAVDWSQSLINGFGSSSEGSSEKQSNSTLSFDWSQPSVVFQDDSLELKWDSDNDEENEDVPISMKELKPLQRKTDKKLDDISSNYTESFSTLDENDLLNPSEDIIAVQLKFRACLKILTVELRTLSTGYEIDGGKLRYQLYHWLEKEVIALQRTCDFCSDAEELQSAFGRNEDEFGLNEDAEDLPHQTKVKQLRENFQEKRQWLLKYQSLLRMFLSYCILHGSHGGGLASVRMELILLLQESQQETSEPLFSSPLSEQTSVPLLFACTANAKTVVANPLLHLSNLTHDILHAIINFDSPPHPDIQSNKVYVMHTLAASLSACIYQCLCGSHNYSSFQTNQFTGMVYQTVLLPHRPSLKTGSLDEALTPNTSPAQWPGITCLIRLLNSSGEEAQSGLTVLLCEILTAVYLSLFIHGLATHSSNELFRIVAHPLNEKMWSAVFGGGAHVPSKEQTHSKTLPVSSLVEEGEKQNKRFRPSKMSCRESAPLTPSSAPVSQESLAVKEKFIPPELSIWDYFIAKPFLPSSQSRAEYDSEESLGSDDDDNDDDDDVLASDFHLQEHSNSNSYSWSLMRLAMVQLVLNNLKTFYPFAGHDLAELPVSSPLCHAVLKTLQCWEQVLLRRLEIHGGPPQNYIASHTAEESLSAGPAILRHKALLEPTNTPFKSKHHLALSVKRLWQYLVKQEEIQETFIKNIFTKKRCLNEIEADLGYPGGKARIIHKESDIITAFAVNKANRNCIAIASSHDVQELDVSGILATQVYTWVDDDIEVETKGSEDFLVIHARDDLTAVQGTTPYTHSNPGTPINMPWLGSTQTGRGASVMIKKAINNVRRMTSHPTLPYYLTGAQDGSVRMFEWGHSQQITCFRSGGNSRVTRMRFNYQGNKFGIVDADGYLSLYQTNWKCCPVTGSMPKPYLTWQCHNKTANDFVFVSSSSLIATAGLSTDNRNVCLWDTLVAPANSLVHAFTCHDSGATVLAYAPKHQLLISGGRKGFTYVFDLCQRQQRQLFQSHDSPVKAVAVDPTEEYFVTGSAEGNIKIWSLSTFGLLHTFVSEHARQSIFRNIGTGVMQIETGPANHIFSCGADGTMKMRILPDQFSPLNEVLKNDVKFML", "log2 fold change": "0.071 (inactive)"}
{"target": "EIF4G1 isoform 8 (UniProt Q04637)", "log2 fold change": "-0.036 (inactive)"}
{"target": "EXOSC10 (UniProt Q01780)", "log2 fold change": "0.284 (inactive)"}
{"target": "EMD (UniProt P50402)", "sequence (P50402 whole entry, looked up)": "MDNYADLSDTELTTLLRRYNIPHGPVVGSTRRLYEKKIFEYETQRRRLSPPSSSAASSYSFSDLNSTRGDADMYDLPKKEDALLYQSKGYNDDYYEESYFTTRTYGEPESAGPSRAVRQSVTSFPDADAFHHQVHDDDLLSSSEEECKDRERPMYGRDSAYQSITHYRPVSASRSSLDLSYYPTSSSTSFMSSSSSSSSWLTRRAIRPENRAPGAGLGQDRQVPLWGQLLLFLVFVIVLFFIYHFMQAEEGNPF", "log2 fold change": "0.059 (inactive)"}
{"target": "DCTN1 isoform 4 (UniProt Q14203)", "log2 fold change": "0.096 (inactive)"}
{"target": "EIF4G3 isoform 3 (UniProt O43432)", "log2 fold change": "0.184 (inactive)"}
